Screening results deposited in PubChem BioAssay by National Center for Advancing Translational Sciences (NCATS).
USP1 inh – Inhibitors of USP1/UAF1: Primary Screen | Ubiquitin carboxyl-terminal hydrolase 1 (Homo sapiens), O94782 | recombinant USP1/UAF1, Ub-Rhodamine cleavage fluorescence | Potency, µM (highest dose often 57.1 µM), without a hit: at the top dose activity change, negative = inhibition, usual class: inhibitors | 390,000 tested, 0.23% active | AID 743255, 2014; note: potency is the fitted concentration of half-maximal effect; % is set by controls: 0 for no effect and ±100 for the full control effect; nearly all actives have a fitted effect of over 60% in size
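Step one: compound is pinned into 1nM USP1/UAF1 in HEPES pH 7.8 buffer with TCEP. Step two: 15 min room-temperature incubation. Step three: Ub-Rho (150nM final) starts cleavage, tracked by fluorescence over six one-minute reads.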
EPAC2 antag – qHTS for Antagonist of cAMP-regulated guanine nucleotide exchange factor 2 (EPAC2): primary screen; Rap guanine nucleotide exchange factor 4 (Homo sapiens), Q8WZA2; EPAC2 GEF exchange of Rap1B-BODIPY-GDP, fluorescence; Potency, µM (top dose mostly 114 µM), without a hit: top-dose activity, negative = inhibition, usual class: inhibitors; 360,000 tested, 0.18% active; note: potency is the fitted concentration of half-maximal effect; % is set by controls: 0 for no effect and ±100 for the full control effect; nearly all actives have a fitted effect of over 45% in size
EPAC1 antag – qHTS for Antagonist of cAMP-regulated guanine nucleotide exchange factor 3 (EPAC1): primary screen; AID 720709, 2013; EPAC1 GEF assay, Rap1b-BODIPY-GDP exchange fluorescence; Rap guanine nucleotide exchange factor 3 (Homo sapiens), O95398; 360,000 tested, 0.14% active; Potency, µM (top dose mostly 115 µM), for the others: at the top dose activity change, negative = inhibition, hits mostly inhibitors;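 note: potency is the fitted concentration of half-maximal effect; plate controls were vehicle for no effect and positive control for full effect; nearly all actives have a fitted effect of over 50% in size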
Target sequence (O95398 whole entry, looked up): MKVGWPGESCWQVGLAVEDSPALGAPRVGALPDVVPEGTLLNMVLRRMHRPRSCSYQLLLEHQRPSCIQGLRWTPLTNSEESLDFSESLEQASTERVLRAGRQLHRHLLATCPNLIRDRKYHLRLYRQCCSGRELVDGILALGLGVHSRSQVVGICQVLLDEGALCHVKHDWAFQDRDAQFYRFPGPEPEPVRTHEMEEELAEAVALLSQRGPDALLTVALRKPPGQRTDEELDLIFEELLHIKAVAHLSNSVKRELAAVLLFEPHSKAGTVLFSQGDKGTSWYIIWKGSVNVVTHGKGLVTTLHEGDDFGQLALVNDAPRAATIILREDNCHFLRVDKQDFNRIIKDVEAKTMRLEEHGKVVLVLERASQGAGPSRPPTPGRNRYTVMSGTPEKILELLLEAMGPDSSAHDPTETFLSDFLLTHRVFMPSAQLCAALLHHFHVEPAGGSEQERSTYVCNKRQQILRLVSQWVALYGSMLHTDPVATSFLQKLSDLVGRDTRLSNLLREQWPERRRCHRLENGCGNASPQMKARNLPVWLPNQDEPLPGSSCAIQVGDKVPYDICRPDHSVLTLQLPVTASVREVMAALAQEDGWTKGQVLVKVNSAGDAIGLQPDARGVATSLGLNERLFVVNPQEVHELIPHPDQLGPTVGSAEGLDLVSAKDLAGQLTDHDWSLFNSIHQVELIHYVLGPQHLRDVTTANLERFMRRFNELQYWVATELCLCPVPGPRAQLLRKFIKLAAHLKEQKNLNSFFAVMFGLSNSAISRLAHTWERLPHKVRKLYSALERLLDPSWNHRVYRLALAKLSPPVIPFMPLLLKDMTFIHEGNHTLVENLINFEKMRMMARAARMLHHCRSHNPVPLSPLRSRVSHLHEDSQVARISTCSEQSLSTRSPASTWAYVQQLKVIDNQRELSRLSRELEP
LDHA block – qHTS assay for inhibitors of human lactate dehydrogenase | L-lactate dehydrogenase A chain (Homo sapiens), P00338 | purified LDHA, NADH/diaphorase-resazurin fluorescence; stronger effect = lower value | activity change, % (values are at about 110 or 230 µM) | 480,000 tested, 0.15% active | AID 1347041, 2019; in the data active = activity change below about -30%; inconclusive = mostly about -25% to -30%;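 note: plate controls were DMSO wells for no effect and wells without enzyme for full effect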
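Enzyme activity of human lactate dehydrogenase 5 (2 nM; 0.06 mM NADH, 0.2 mM pyruvate, 5 min, RT) is measured via a resazurin/diaphorase fluorescence readout of residual NADH.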
EPAC1 ag – qHTS for Agonist of cAMP-regulated guanine nucleotide exchange factor 3 (EPAC1): primary screen; Rap guanine nucleotide exchange factor 3 (Homo sapiens), O95398; EPAC1 agonist qHTS, biochemical assay; response scale: 100% = response to 6.5 mM cAMP; Potency, µM (titrated, usually from 154 µM), for inactives: at the highest dose activation, hits mostly activators; 360,000 tested, 0.073% active; note: potency is the fitted concentration of half-maximal effect; nearly all actives have a fitted effect of over 60% in size
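Compounds were pinned as a concentration titration into mixtures of EPAC1 (100 nM), BODIPY-GDP-loaded Rap1B (250 nM) and GDP (50 uM). After 5 min at room temperature, fluorescence was followed for 30 min; activity was scaled to 6.5 mM cAMP.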
EPAC2 agonist – qHTS for Agonist of cAMP-regulated guanine nucleotide exchange factor 4 (EPAC2): primary screen. Rap guanine nucleotide exchange factor 4 (Homo sapiens), Q8WZA2. EPAC2 activation, biochemical qHTS; response scale: 100% = 6.5 mM cAMP response. 360,000 tested, 0.079% active. Potency, µM (doses to about 154 µM), for the others: at the highest dose activation, most hits filed as activators; note: potency is the fitted concentration of half-maximal effect; nearly all actives have a fitted effect of over 50% in size
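Guanine nucleotide exchange by EPAC2 is measured as reduced fluorescence of BODIPY-GDP once it is released from 250 nM Rap1B. Plates are read kinetically for 30 min at room temperature; results are scaled to 6.5 mM cAMP.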
The depositor's hits bear a star; [ ] = dose if it differs, or a comment. Compounds with a hit are over-represented: about 0.56% of the library has one in this group of screens. Unless noted, calls come from the whole dose curve; as a rule, active = well fitted curve in the direction sought with a large enough effect; inconclusive = small, poorly fitted or top-dose-only effect, or another doubt; inactive = no such curve, though single readings can be large; an effect the other way counts as inactive or inconclusive.

For O=C(Cc1ccc(Cl)cc1)Nc1ccc(S(=O)(=O)Nc2ncccn2)cc1 the results were USP1 inh -9%, EPAC2 antag -12%, EPAC1 antag -5%, LDHA block -6, EPAC1 ag -3% and EPAC2 agonist 4%.
O=C(Nc1cccs1)Nc1ccccc1Cl was read as USP1 inh 3%, EPAC2 antag 22µM*, EPAC1 antag -21%, LDHA block -6, EPAC1 ag -4% and EPAC2 agonist 6%.
`CCOC(=O)/C(C#N)=C/C=C1/C=CC=CN1C` gave USP1 inh -16%, EPAC2 antag 3%, EPAC1 antag -5%, LDHA block -1, EPAC1 ag -8% and EPAC2 agonist 9%.
COc1ccc(N2CCN(C(=O)CCc3ccccc3OC)CC2)cc1 was read as USP1 inh -11%, EPAC2 antag 1%, EPAC1 antag 89µM*, LDHA block -6, EPAC1 ag -172% and EPAC2 agonist 10%.
COc1cccc(CNCCO)c1OCc1ccc(Cl)cc1 was read as USP1 inh -6%, EPAC2 antag 1%, EPAC1 antag 10%, LDHA block -7, EPAC1 ag -6% and EPAC2 agonist 10%.
For CCCc1cc(=O)oc2c(C)c(OC(C)C(=O)NCCCn3ccnc3)ccc12 (stereo unspecified) the results were LDHA block -33*.
Screening CC(=O)c1ccc(NC2=C(N3CCOCC3)C(=O)c3ccccc3C2=O)cc1 returned USP1 inh inconclusive, EPAC2 antag -18%, EPAC1 antag -3%, LDHA block 20, EPAC1 ag 12% and EPAC2 agonist 24%.
Screening CCOc1c(Br)cc(/C=C/C(=O)c2cccc(OC)c2)cc1OC returned LDHA block -2.
For CN(C)S(=O)(=O)c1ccc2c(c1)C(=O)c1cc(S(=O)(=O)N(C)C)ccc1CC2 the results were EPAC2 antag -7%, EPAC1 antag -21%, LDHA block -8, EPAC1 ag 1% and EPAC2 agonist 10%.
For O=S(=O)(O)c1cccc(N=Nc2c(O)ccc3ccccc23)c1 the results were USP1 inh inconclusive, EPAC2 antag 35µM*, EPAC1 antag -13%, LDHA block 4, EPAC1 ag -2% and EPAC2 agonist -3%.
Screening Cc1ccc(Cl)c(OC(C)(C)C(=O)Nc2ncc(C)s2)c1 returned LDHA block 0.
For O/N=C(/Cc1ccccc1)c1ccc(O)cc1O the results were LDHA block 1.
For O=C(NCCC(c1ccccc1)c1ccccc1)c1cc(-c2ccccc2)nc2ccccc12 the results were LDHA block 4.
For O=C(NCC(c1ccccc1)N1CCOCC1)c1cc(-c2cccs2)on1 (stereo unspecified) the results were LDHA block -32*.
Screening CC(=O)c1cccc(NS(=O)(=O)c2ccc3c(c2)N(C(C)=O)CCO3)c1 returned USP1 inh -1%, EPAC2 antag -11%, EPAC1 antag -19%, LDHA block -3, EPAC1 ag 3% and EPAC2 agonist 3%.
For COc1ccccc1N1CCN(C(=O)c2ccc(S(=O)(=O)N3CCCC3)cc2)CC1 the results were USP1 inh -15%, EPAC2 antag 7%, EPAC1 antag 1%, LDHA block -2, EPAC1 ag -5% and EPAC2 agonist 7.9µM*.
For Cc1ccc(-c2cnc3c(Nc4cccc(OC(F)(F)C(F)F)c4)nccn23)cc1 the results were EPAC2 antag 18%, EPAC1 antag -10%, LDHA block -39*, EPAC1 ag -7% and EPAC2 agonist 2%.
C#CCOCCOCCOCCNc1nc(N2CCN(C(=O)CCCCCCCCCCNC(=O)Cn3cc(CCCCCN)nn3)CC2)nc(N2CCN(C(=O)CCCCCCCCCCNC(=O)Cn3cc(C[C@@H](C)O)nn3)CC2)n1 was read as USP1 inh inconclusive, EPAC2 antag inconclusive, EPAC1 antag 35µM*, LDHA block 0, EPAC1 ag 23% and EPAC2 agonist inconclusive.
`COc1ccc(-c2[nH]c(-c3ccc(SC)cc3)nc2SCC(=O)Nc2nccs2)cc1` gave USP1 inh -8%, EPAC2 antag 0%, EPAC1 antag 71µM*, LDHA block -2, EPAC1 ag 3% and EPAC2 agonist -1%.
Screening CCCN(CC(=O)Nc1ccccc1C)C(=O)c1oc2ccc(OCC)cc2c1C returned USP1 inh -18%, EPAC2 antag -3%, EPAC1 antag -16%, LDHA block -4, EPAC1 ag 126µM* and EPAC2 agonist -11%.
For Cc1ccc(Oc2ccc(S(=O)(=O)Nc3ccc(C(=O)O)cc3)cc2)cc1 the results were USP1 inh -12%, EPAC2 antag -14%, EPAC1 antag 10%, LDHA block -3, EPAC1 ag -19% and EPAC2 agonist -1%.
For N#Cc1nc(-c2ccc(F)cc2)oc1N1CCN(Cc2ccccc2)CC1 the results were LDHA block -34*.
`CONC(=O)C(CC(C)C)NC(=O)c1ccc(Cl)cc1` (stereo unspecified) gave LDHA block 7.
For COc1cc(/C=C2\C(=O)N(c3ccccc3)N=C2C)ccc1Oc1ccc([N+](=O)[O-])cc1[N+](=O)[O-] the results were USP1 inh -20%, EPAC2 antag -1%, EPAC1 antag -9%, LDHA block 13, EPAC1 ag 4% and EPAC2 agonist 3%.
COC(=O)C1(NC(=O)COc2cccc(F)c2)CCCCC1 was read as LDHA block -11.
Screening COc1ccc(C(=O)C(C)Sc2nncn2-c2ccccc2OC)cc1 (stereo unspecified) returned LDHA block -4.
